Results published in PubChem BioAssay AID1159580 (chemical genetic matrix, 2015).
About 2,000 (36%) of roughly 5,500 compounds were called active. About 18% were inconclusive and are not listed. Rule as the data show it: active = normalized growth mostly below about 0.91 (no sharp cut-off); inconclusive = no clear call, values can overlap the other calls; inactive = mostly above about 0.92. Some of the results follow.

Assay: chemical genetic growth profiling, strain panel (AID 1159580);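 also: tested at 20 µM; growth read once vehicle control cultures reached saturation at 30 °C; 1 = growth at the plate median or of vehicle wells; lower values mean less growth of the strain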
Settings: growth OD
[1] = S. cerevisiae deletion strains, locus YAL013W, strain DEP1, active compounds read low
[2] = S. cerevisiae deletion strains, locus YBR229C, strain ROT2, active compounds read low
[3] = S. cerevisiae deletion strains, locus YDL101C, strain DUN1, active compounds read low
[4] = S. cerevisiae deletion strains, locus YDR150W, strain NUM1, active compounds read low
[5] = S. cerevisiae deletion strains, locus YEL061C, strain CIN8, active compounds read low
[6] = S. cerevisiae deletion strains, locus YGR078C, strain PAC10, active compounds read low
[7] = S. cerevisiae deletion strains, locus YHR030C, strain SLT2, active compounds read low
[8] = S. cerevisiae deletion strains, locus YHR087W, strain rtc3, active compounds read low
[9] = S. cerevisiae deletion strains, locus YJR043C, strain POL32, active compounds read low
[10] = S. cerevisiae deletion strains, locus YJR075W, strain HOC1, active compounds read low
[11] = S. cerevisiae deletion strains, locus YKL190W, strain CNB1, active compounds read low
[12] = S. cerevisiae deletion strains, locus YLR039C, strain RIC1, active compounds read low
[13] = S. cerevisiae deletion strains, locus YLR058C, strain SHM2 (second series), active compounds read low
[14] = S. cerevisiae deletion strains, locus YLR085C, strain ARP6, active compounds read low
[15] = S. cerevisiae deletion strains, locus YLR262C, strain YPT6, active compounds read low
[16] = S. cerevisiae deletion strains, locus YML094W, strain GIM5, active compounds read low
[17] = S. cerevisiae deletion strains, locus YMR219W, strain ESC1, active compounds read low
[18] = S. cerevisiae deletion strains, locus YMR263W, strain SAP30, active compounds read low
[19] = S. cerevisiae deletion strains, locus YNL153C, strain GIM3, active compounds read low
[20] = S. cerevisiae deletion strains, locus YNL298W, strain CLA4 (second series), active compounds read low
[21] = S. cerevisiae deletion strains, locus YNL322C, strain KRE1, active compounds read low
[22] = S. cerevisiae deletion strains, locus YNR030W, strain Alg12, active compounds read low
[23] = S. cerevisiae deletion strains, locus YPL055C, strain LGE1, active compounds read low
[24] = S. cerevisiae deletion strains, locus YPL241C, strain CIN2, active compounds read low
[25] = S. cerevisiae deletion strains, locus YPR135W, strain CTF4, active compounds read low

Measured: normalized growth

O=C1CSC(c2cccnc2)N1c1ccc(C2CCCCC2)cc1 (stereo not given)
inactive: [1] 1 | [2] 1.01 | [3] 1.03 | S. cerevisiae deletion strains, locus YDL134C, strain PPH21, active compounds read low 0.941 | [4] 1.05 | [5] 0.999 | [6] 1.01 | [7] 1.28 | [8] 1.02 | [9] 1.02 | [10] 0.941 | [11] 0.945 | [12] 0.926 | [13] 0.991 | [14] 0.917 | [15] 0.888 | [16] 1.07 | [17] 1.02 | [18] 1.06 | [19] 1.01 | [20] 0.951 | [21] 1 | [22] 0.963 | [23] 1.04 | [24] 1.09 | [25] 0.832 | S. cerevisiae strains, strain wild type, active compounds read low 0.96

O=C1CSC(c2cccnc2)N1c1ccc(Cl)cc1 (stereo not given)
inactive: [1] 1 | [2] 0.997 | [3] 0.978 | [4] 0.997 | [5] 0.977 | [6] 1 | S. cerevisiae deletion strains, locus YGR229C, strain SMI1, active compounds read low 0.984 | [7] 1.12 | [8] 0.98 | [9] 0.983 | [10] 1 | [11] 0.997 | [13] 1.01 | [14] 1 | [16] 0.957 | [17] 0.992 | [18] 1.04 | S. cerevisiae deletion strains, locus YMR307W, strain GAS1, active compounds read low 1.01 | [19] 1.01 | [20] 1 | [21] 0.995 | [22] 0.994 | [23] 0.986 | [24] 1.04 | [25] 1.05
active: [12] 0.723 | [15] 0.677

CC1SC(c2cccnc2)N(c2ccc(F)cc2F)C1=O (stereo not given)
inactive: S. cerevisiae deletion strains, locus YAR019C, strain CDC15, active compounds read low 1 | S. cerevisiae deletion strains, locus YBL105C, strain PKC1, active compounds read low 0.987 | S. cerevisiae deletion strains, locus YBR135W, strain CKS1, active compounds read low 0.982 | S. cerevisiae deletion strains, locus YBR136W, strain MEC1, active compounds read low 0.99 | S. cerevisiae deletion strains, locus YBR160W, strain CDC28, active compounds read low 0.983 | S. cerevisiae deletion strains, locus YDL017W, strain CDC7, active compounds read low 0.985 | S. cerevisiae deletion strains, locus YDL028C, strain MPS1, active compounds read low 0.994 | [3] 0.985 | S. cerevisiae deletion strains, locus YDL108W, strain KIN28, active compounds read low 1 | S. cerevisiae deletion strains, locus YDL132W, strain cdc53, active compounds read low 0.981 | S. cerevisiae deletion strains, locus YDL214C, strain PRR2, active compounds read low 1.01 | S. cerevisiae deletion strains, locus YDR052C, strain DBF4, active compounds read low 0.981 | S. cerevisiae deletion strains, locus YDR054C, strain cdc34, active compounds read low 0.981 | S. cerevisiae deletion strains, locus YDR226W, strain ADK1, active compounds read low 0.974 | S. cerevisiae deletion strains, locus YDR477W, strain SNF1, active compounds read low 0.981 | S. cerevisiae deletion strains, locus YER123W, strain YCK3, active compounds read low 0.942 | S. cerevisiae deletion strains, locus YER133W, strain GLC7, active compounds read low 0.99 | S. cerevisiae deletion strains, locus YFL009W, strain cdc4, active compounds read low 0.981 | S. cerevisiae deletion strains, locus YFL029C, strain CAK1, active compounds read low 0.997 | S. cerevisiae deletion strains, locus YFR003C, strain YPI1, active compounds read low 0.991 | S. cerevisiae deletion strains, locus YFR019W, strain FAB1, active compounds read low 0.933 | S. cerevisiae deletion strains, locus YFR028C, strain CDC14, active compounds read low 0.979 | S. cerevisiae deletion strains, locus YGR040W, strain KSS1, active compounds read low 0.974 | S. cerevisiae deletion strains, locus YGR052W, strain FMP48, active compounds read low 0.931 | S. cerevisiae deletion strains, locus YGR092W, strain DBF2, active compounds read low 0.965 | [7] 1.01 | S. cerevisiae deletion strains, locus YHR079C, strain IRE1, active compounds read low 0.972 | S. cerevisiae deletion strains, locus YHR082C, strain KSP1, active compounds read low 0.925 | S. cerevisiae deletion strains, locus YHR205W, strain SCH9, active compounds read low 1 | S. cerevisiae deletion strains, locus YIL147C, strain SLN1, active compounds read low 0.992 | S. cerevisiae deletion strains, locus YJL095W, strain BCK1, active compounds read low 0.946 | S. cerevisiae deletion strains, locus YJL128C, strain PBS2, active compounds read low 0.988 | S. cerevisiae deletion strains, locus YJL157C, strain FAR1, active compounds read low 1 | S. cerevisiae deletion strains, locus YJR016C, strain ILV3, active compounds read low 0.986 | S. cerevisiae deletion strains, locus YJR066W, strain TOR1 (second series), active compounds read low 0.966 | S. cerevisiae deletion strains, locus YJR066W, strain TOR1, active compounds read low 0.82 | S. cerevisiae deletion strains, locus YKL048C, strain ELM1, active compounds read low 1 | S. cerevisiae deletion strains, locus YKL067W, strain YNK1, active compounds read low 1.02 | S. cerevisiae deletion strains, locus YKL101W, strain HSL1, active compounds read low 1.02 | S. cerevisiae deletion strains, locus YKL193C, strain SDS22, active compounds read low 0.973 | S. cerevisiae deletion strains, locus YKL203C, strain TOR2, active compounds read low 0.965 | S. cerevisiae deletion strains, locus YLR113W, strain HOG1, active compounds read low 0.957 | S. cerevisiae deletion strains, locus YLR133W, strain CKI1, active compounds read low 1.01 | S. cerevisiae deletion strains, locus YLR403W, strain SFP1, active compounds read low 0.976 | S. cerevisiae deletion strains, locus YML070W, strain DAK1, active compounds read low 1.02 | S. cerevisiae deletion strains, locus YMR001C, strain CDC5, active compounds read low 0.984 | S. cerevisiae deletion strains, locus YMR205C, strain PFK2 (second series), active compounds read low 1.02 | S. cerevisiae deletion strains, locus YMR277W, strain FCP1, active compounds read low 0.978 | S. cerevisiae deletion strains, locus YNL006W, strain LST8, active compounds read low 0.986 | S. cerevisiae deletion strains, locus YNL020C, strain ARK1, active compounds read low 1.01 | S. cerevisiae deletion strains, locus YNL161W, strain CBK1, active compounds read low 0.976 | S. cerevisiae deletion strains, locus YNL183C, strain NPR1, active compounds read low 0.968 | S. cerevisiae deletion strains, locus YNL207W, strain RIO2, active compounds read low 0.975 | S. cerevisiae deletion strains, locus YNL222W, strain SSU72, active compounds read low 0.983 | S. cerevisiae deletion strains, locus YNL307C, strain MCK1 (second series), active compounds read low 1 | S. cerevisiae deletion strains, locus YOL078W, strain AVO1, active compounds read low 0.976 | S. cerevisiae deletion strains, locus YOL136C, strain PFK27, active compounds read low 1.03 | S. cerevisiae deletion strains, locus YOR061W, strain CKA2, active compounds read low 0.995 | S. cerevisiae deletion strains, locus YOR119C, strain RIO1, active compounds read low 0.833 | S. cerevisiae deletion strains, locus YOR231W, strain MKK1, active compounds read low 0.936 | S. cerevisiae deletion strains, locus YOR329C, strain SCD5, active compounds read low 0.979 | S. cerevisiae deletion strains, locus YPL031C, strain PHO85, active compounds read low 0.981 | S. cerevisiae deletion strains, locus YPL153C, strain RAD53, active compounds read low 0.968 | S. cerevisiae deletion strains, locus YPL204W, strain HRR25, active compounds read low 0.972 | S. cerevisiae deletion strains, locus YPL209C, strain IPL1, active compounds read low 0.979 | S. cerevisiae deletion strains, locus YPL256C, strain CLN2, active compounds read low 0.954 | S. cerevisiae deletion strains, locus YPR025C, strain CCL1, active compounds read low 0.984 | S. cerevisiae deletion strains, locus YPR106W, strain ISR1, active compounds read low 1 | S. cerevisiae deletion strains, locus YPR111W, strain DBF20, active compounds read low 0.998 | S. cerevisiae deletion strains, strain NNK1, active compounds read low 0.992 | S. cerevisiae deletion strains, strain TSCII, active compounds read low 0.985
